Measurements published in the supplement of paper PMC6555819.

What follows are sequences tested on LXRb:RXRa (NR concentration 270 nM, RXRa partner concentration 90 nM) (assay: PBM binding z-score (relative to random genomic background probes); higher = stronger binding; sequences stand for … in GC…GCGATTGACAGCGTAGAATGAAGG).
Outline: (§1)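 Regression normalization was applied to scanned fluorescence from custom Agilent 4×180K protein-binding microarrays. Before scanning, arrays were incubated 1 h with ligand-free nuclear receptor dimers, and binding was detected with antibodies against each partner (one per run). Binding z-scores use the random background probes as reference.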

Sequence | PBM binding z-score
TCTCGGAGGACACGAAAGTCAGAGCTTTCCAGAG | -0.456
TCAGACAGGTGAAGTTAACTCAGGTACGCAGTCG | 0.725
CCTAGTTGATCAGGAGGTCACACACCGGATATGA | 3.71
ACAGATAGGTGATGAAGGTAACTCAGGCTATCAT | -0.29
GTTATTAGTTGAAAGGGCAACCGAATGATTCTCG | 1.56
AATACAGGGTCACTAGGGCAGAGTAGGTACGAAT | 4.23
GATACAGGGTCAAGTCCAGAGTACGCGTATTGAT | 4.3
CGTCAAAGTCCAACTAAGGTAACGTAAAGCACGC | -0.00355
CTCGAAAGGTCGGTTGAGATGAGTATACGGATAA | 1.32
CCGACTGGTGCATAAGGTTACCATAAGCCAGCCC | 0.722
TCTTGTAGATCAATAGAGGTTAAGATAGTGCGCT | 1.97
ACTAGCAGGCCAAGTTTGGCTCACTCAAACAAAG | -0.722
ATAATGAGGTTATTAAGATCAGGGAATTGCGGTC | 1.48
TCTTGTAGATCAATAGAGGTTATGAAAGTGCGCT | 1.68
ATCACTAGGTAAAGTTCAGTGAAAGATCGATAGA | 1.17
CGAACGAGGGCATGAGTTCATAGCAAATGCCGAT | 1.51
CCTTACGGGTCACGAGGGTATAGCACGACGAGCG | 3.48
CCGACTGGGGCAAGGTTACCATTACGCACAGCCA | 0.492
TTACCAAGGTGAAAGGTCGTGGATGCACGCCTTG | 3.01
CCAGACATGTGAGAAGGTAACTCAGCCTCGATTA | -0.057

Sequence | PBM binding z-score
TCTATTAGTTGAAGGGCAATCGACGAGTCCGTTT | 0.908
ATCGAAAGGTCGTGAGGTGAGTATACAGAAAGGC | 3.13
TGTCAAAGTTCAAAGGTAATGTAAGTATCCACAC | 4.31
ATCGAGAGGTCGACGAGGTGAGTATACACCGTTT | 1.65
TAGCCTAGGTCAGATCGGCCCAGTATACGCTATA | 0.955
GGAACGAGGGCAAGCTGATAGCAGAGTTTGATGG | 0.0396
CCTATTAGTTGACCATAAGTGCAACCGAAGCTCG | 0.757
CCTAGTTGGTCAAGGTCACAGACGCTATAGGTAC | 3.6
ATTAGTTGGTCAGCTGAGGTCACACACAATTCGG | 3.95
AGAACGAGGGCACGCTGAGTTGATCGCAGAGTAG | 0.0852
CCGAGTAGGTTATCGGGCATTCAGGCAACGGTGA | -0.0205
TCTAGTTGGTCAAAGGTCGCACACTCGAAATGCG | 2.92
TCTGCTAGGTCAACGATGGTCAGCTGATCTGCTA | 1.72
CGAACTAGGTCATTGACATGACAGTGAATAGTAA | 2.31
ATCTCTAGGTAAAGATAGCTCAGTGAATGCAAAT | -0.258
TCTTGTGGATCAACAGGAGGTTAAGAAAGATCGA | 0.808
TGAATGAGGTTAAAGATGAGGGAACGTGGCGTCG | 1.29
TGAATGAGGTTAAAGATCAGCGAACGTGGCGTCG | 1.62
CCAGTCAGGTGAGAAGGTAACTCAGCCTCGATTA | -0.0607
TCTTGTAGATCAATAGAGGTTACGAAAGTGCGCT | 2.05

The sequences below were run on LXRb homodimer (NR concentration 270 nM) in the same assay as above.
Outline: as §1

Sequence | PBM binding z-score
TCTCGGAGGACACGAAAGTCAGAGCTTTCCAGAG | -1.24
TCAGACAGGTGAAGTTAACTCAGGTACGCAGTCG | -0.0783
CCTAGTTGATCAGGAGGTCACACACCGGATATGA | 1
ACAGATAGGTGATGAAGGTAACTCAGGCTATCAT | -0.768
GTTATTAGTTGAAAGGGCAACCGAATGATTCTCG | 1.28
AATACAGGGTCACTAGGGCAGAGTAGGTACGAAT | 1.51
GATACAGGGTCAAGTCCAGAGTACGCGTATTGAT | 0.511
CGTCAAAGTCCAACTAAGGTAACGTAAAGCACGC | 0.104
CTCGAAAGGTCGGTTGAGATGAGTATACGGATAA | -0.0369
CCGACTGGTGCATAAGGTTACCATAAGCCAGCCC | -0.632
TCTTGTAGATCAATAGAGGTTAAGATAGTGCGCT | -0.0819
ACTAGCAGGCCAAGTTTGGCTCACTCAAACAAAG | -0.853
ATAATGAGGTTATTAAGATCAGGGAATTGCGGTC | 1.07
TCTTGTAGATCAATAGAGGTTATGAAAGTGCGCT | 0.325
ATCACTAGGTAAAGTTCAGTGAAAGATCGATAGA | 0.688
CGAACGAGGGCATGAGTTCATAGCAAATGCCGAT | -0.903
CCTTACGGGTCACGAGGGTATAGCACGACGAGCG | -0.518
CCGACTGGGGCAAGGTTACCATTACGCACAGCCA | -0.9
TTACCAAGGTGAAAGGTCGTGGATGCACGCCTTG | -0.715
CCAGACATGTGAGAAGGTAACTCAGCCTCGATTA | 0.106

Sequence | PBM binding z-score
TCTATTAGTTGAAGGGCAATCGACGAGTCCGTTT | 0.176
ATCGAAAGGTCGTGAGGTGAGTATACAGAAAGGC | 0.435
TGTCAAAGTTCAAAGGTAATGTAAGTATCCACAC | 1.91
ATCGAGAGGTCGACGAGGTGAGTATACACCGTTT | -0.204
TAGCCTAGGTCAGATCGGCCCAGTATACGCTATA | -0.183
GGAACGAGGGCAAGCTGATAGCAGAGTTTGATGG | -1.04
CCTATTAGTTGACCATAAGTGCAACCGAAGCTCG | 1.09
CCTAGTTGGTCAAGGTCACAGACGCTATAGGTAC | 0.603
ATTAGTTGGTCAGCTGAGGTCACACACAATTCGG | 1.13
AGAACGAGGGCACGCTGAGTTGATCGCAGAGTAG | -0.872
CCGAGTAGGTTATCGGGCATTCAGGCAACGGTGA | -0.739
TCTAGTTGGTCAAAGGTCGCACACTCGAAATGCG | 0.553
TCTGCTAGGTCAACGATGGTCAGCTGATCTGCTA | 0.146
CGAACTAGGTCATTGACATGACAGTGAATAGTAA | -0.197
ATCTCTAGGTAAAGATAGCTCAGTGAATGCAAAT | 0.316
TCTTGTGGATCAACAGGAGGTTAAGAAAGATCGA | -0.625
TGAATGAGGTTAAAGATGAGGGAACGTGGCGTCG | 0.831
TGAATGAGGTTAAAGATCAGCGAACGTGGCGTCG | 0.0932
CCAGTCAGGTGAGAAGGTAACTCAGCCTCGATTA | -0.774
TCTTGTAGATCAATAGAGGTTACGAAAGTGCGCT | 0.24
